The whole screen tested about 1,400 compounds, of which about 10 (0.7%) were called active. About 2% were inconclusive and are not listed. This excerpt belongs to a sample that is enriched for actives. Unmarked numbers belong to inactive results. The call rests on the fitted dose curve; in most records, active means well fitted inhibition curve with a large enough effect; inconclusive means small, poorly fitted or top-dose-only effect; inactive means flat fitted curve, though single readings scatter.
target: Luciferin 4-monooxygenase (Photinus pyralis) (UniProt P08659); assay: Natriuretic polypeptide receptor (hNpr1) antagonism - Confirmation firefly luciferase (FLuc) inhibition counterscreen; details: purified FLuc enzyme, luminescence, Km substrate; series mostly up to 57.6 µM; activity change, negative = inhibition: at the top concentration; further: 0% is about no effect
Description: Firefly (Photinus pyralis) luciferase (FLuc) is one of the more frequently used transcriptional reporter genes, and it has also been developed as a cellular sensor for cyclic nucleotides. (Fan F & Wood KV, 2007; Fan F et al., 2008) However, a significant number of compounds that populate chemical libraries have been identified as FLuc ligands which can be mistaken for modulators of the intended targeted pathways, receptors or enzymes. (Auld, DS et al. 2008; Thorne, N et al. 2012) Therefore, the FLuc enzyme assay conducted at sensitive Km level substrate conditions is used to counter-screen for potential FLuc ligands. Auld DS, Thorne N, Nguyen DT & Inglese J A specific mechanism for nonspecific activation in reporter-gene assays. ACS Chem Biol. 2008, 3: 463-470. DOI: 10.1021/cb8000793 Fan F, Binkowski BF, Butler BL, Stecha PF, Lewis MK, Wood KV. Novel genetically encoded biosensors using firefly luciferase. ACS Chem Biol. 2008, 3: 346-351. DOI: 10.1021/cb8000414 Fan F and Wood KV. Bioluminescent assays for high-throughput screening. Assay Drug Dev Technol. 2007, 5: 127-136. […] Chemistry & Biology, 2012, 19: 1060-1072. DOI.org/10.1016/j.chembiol.2012.07.015
PROTOCOL TABLE (as described by Inglese J, Shamu CE and Guy RK. 2007) SEQUENCE No. (e.g., 1, 2, 3, etc.); PARAMETER (e.g., Cells, Incubation, Reagent, etc.); VALUE and DESCRIPTION. FLUC KM ENZYME COUNTERSCREEN (Thorne, N.T. et al. 2012) 1. Reagent. Add 3 uL of D-luciferin substrate buffer per well into Greiner 1536-well white/solid bottom high base, medium bind plates. 2. Compounds. Library compounds and PTC124 control added at 23nL per well, transferred by Pin Tool. 3. Incubation. Incubate plates at room temperature for […], protect from light. 4. Reagent. Add 1uL of P. pyralis luciferase (FLuc) per well of Greiner 1536-well plates. 5. Incubation. Incubate plates at room temperature for 10 min., protect from light. 6. Detector. FLuc luminescence measured using CCD-based camera (Viewlux). NOTES (numbers refer to Sequence numbers above) 1. Substrate buffer: 10 uM D-luciferin final concentration in 50 mM Tris-Acetate, pH 7.6, 10 mM Mg-Acetate, 10 uM ATP, 0.01% Tween-20, and 0.05% BSA buffer added at 3uL/well to 13 x Greiner 1536-well white/solid bottom high base, medium bind plates. 2. PTC124 stock solution prepared (10 mM in DMSO; Auld D.S. et al. 2010). Working dilution for dispense = 10 mM stock dilution (57.5 uM final concentration; 16-pt 1:3 titration in duplicate = final concentration range of 57.5 uM - 4 pM). 23nL of library compounds, PTC124 control or DMSO vehicle control transferred to the 13 substrate-containing Greiner white/solid bottom high base, medium bind plates in 11 interplate 1:3 titrations (see Yasgar, A. et al. 2008) with Pintool. 3. Substrate incubated for 30-50 min. at ambient temperature protected from light with metal lid. 4. Enzyme solution: 10 nM P. pyralis luciferase (FLuc) final concentration in 50 mM Tris-Acetate, pH 7.6 added at 1uL to 13 x Greiner 1536-well white/solid bottom high base, medium bind plates. 5. Substrate and enzyme incubated with test library compounds and controls for 10 min. at ambient temperature protected from light with metal lid. 6. Read final Luminescence on the ViewLux. [Exposure = 30 s.; Gain = High; Speed = Slow; and Binning = 2X.] REFERENCES: Auld DS, Lovell S, Thorne N, Lea WA, Maloney DJ, Shen M, Rai G, Battaile KP, Thomas CJ, Simeonov A, Hanzlik RP and Inglese J. Molecular basis for the high-affinity binding and stabilization of firefly luciferase by PTC124. […] Chemistry & Biology, 2012, 19: 1060-1072. doi.org/10.1016/j.chembiol.2012.07.015 Yasgar A, Shinn P, Jadhav A, Auld DS, Michael S, Zheng W, Austin CP, Inglese J and Simeonov A, Compound Management for Quantitative High-Throughput Screening. J. Assoc. Lab. Auto., 2008, 13: 79-89. doi: 10.1016/j.jala.2007.12.004

Chain of Luciferin 4-monooxygenase (Photinus pyralis) (P08659 whole entry, looked up): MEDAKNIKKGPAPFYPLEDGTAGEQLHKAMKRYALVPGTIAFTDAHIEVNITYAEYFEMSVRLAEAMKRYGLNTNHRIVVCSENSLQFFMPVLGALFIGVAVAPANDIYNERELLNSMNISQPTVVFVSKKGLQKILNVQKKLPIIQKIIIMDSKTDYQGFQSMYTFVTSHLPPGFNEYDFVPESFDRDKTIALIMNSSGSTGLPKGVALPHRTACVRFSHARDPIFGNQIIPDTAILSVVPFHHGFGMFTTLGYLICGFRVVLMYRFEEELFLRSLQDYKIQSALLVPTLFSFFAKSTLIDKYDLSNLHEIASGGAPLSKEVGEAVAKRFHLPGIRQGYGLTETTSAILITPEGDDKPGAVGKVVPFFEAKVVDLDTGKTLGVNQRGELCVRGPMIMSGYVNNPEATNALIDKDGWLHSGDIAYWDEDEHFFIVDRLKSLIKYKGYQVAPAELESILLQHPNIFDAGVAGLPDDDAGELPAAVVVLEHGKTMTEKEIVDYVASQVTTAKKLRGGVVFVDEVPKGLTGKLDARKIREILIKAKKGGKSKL

| SMILES | activity change, negative = inhibition |
| --- | --- |
| Cc1ccc(OCc2nc(C3CCN(C(=O)CCc4nc5ccc(Cl)cc5[nH]4)CC3)no2)cc1 | -2.06% |
| COc1ccc(C2Cn3nnc(C(=O)N4CCN(C(=O)c5ccc(C)cc5C)CC4)c3CO2)cc1 (stereo unspecified) | 0.552% |
| Cc1noc(C)c1-c1cc(-c2ccccc2Oc2ccccc2)cn2cncc12 | 0.554% [at 86.2 µM] |
| Cc1nn2c(c1-c1ccccc1-c1ccccc1)N(CC1CC1)CCC2 | -14.2% [at 86.2 µM] |
| O=C(NCc1nnc2cc(-c3nc(C4CC4)no3)ccn12)c1ccc(F)cc1Cl | -1.04% |
| O=[S+]1([O-])NCC2(CCCN(Cc3ccc(C(F)(F)F)cc3)C2)Oc2ncccc21 (stereo unspecified) | -1.58% |
| Cc1cccc(C(=O)N2CCC3(CC2)CC(N(Cc2ccc(F)cc2)C2CC2)CCO3)c1 (stereo unspecified) | 10.7% |
| Cc1nc(-c2ccncc2)ncc1C(C)Nc1ncnc(C)c1C (stereo unspecified) | -0.924% |
| COc1ccccc1Nc1cnc2ccc(N(C)Cc3cccnc3)nn12 | 0.521% [at 86.2 µM] |
| CC1=NS(=O)(=O)N(C)C=C1C(=O)OCc1noc(-c2ccco2)n1 | 1.54% |
| COc1cccc(CNC(=O)Cn2c(N(C)Cc3ccccc3)nc(C)cc2=O)c1OC | 0.184% |
| O=C(c1cccc(F)c1)N1CCOC[C@H](Oc2ccc(C(F)(F)F)cc2)C1 | 1.12% [at 86.2 µM] |
| Cc1cccc(C(=O)N2CCC(Oc3ccc(-c4noc(C(C)C)n4)cc3)C2)c1 (stereo unspecified) | -14.1% |
| O=C(N1CCN(c2cc(-c3ccc(Cl)cc3)[nH]n2)CC1)C1(c2ccccc2)CC1 | -0.0118% |
| c1ccc(CO[C@@H]2CO[C@H]3[C@@H]2OC[C@@H]3n2nnnc2SCc2ccco2)cc1 | -4.3% [at 86.2 µM] |
| COc1cccc(NC(=O)Cn2c(N(C)Cc3ccccc3)nc(C)cc2=O)c1 | 0.159% |
| O=C(c1cc(F)ccc1Cl)N1CCN(c2cc(-c3ccc(F)cc3)[nH]n2)CC1 | -1.63% |
| O=C(c1ccc(F)cc1F)N1CCN(c2cc(-c3ccc(Cl)cc3)[nH]n2)CC1 | 1.19% |

| SMILES | activity change, negative = inhibition |
| --- | --- |
| CC(C)c1cc(C(=O)N2CCC(n3cc(-c4ccccn4)nn3)CC2)n(C)n1 | -0.701% |
| COc1ccc(C2Cn3nnc(C(=O)N4CCN(C(=O)c5cccc(Cl)c5)CC4)c3CO2)cc1 (stereo unspecified) | 1.68% |
| Cc1c[nH]c(CN2CCCC(CCc3ccc(F)cc3F)C2)c(C)c1=O (stereo unspecified) | 1.09% |
| OC1(Cc2cc(-c3ccccc3)no2)CCN(c2ncncn2)CC1 | 3.35% |
| COc1ccc(CCNC(=O)c2noc(-c3ccc(C)cc3)n2)cc1OC | -6.77% |
| O=C1Nc2ccccc2CN(Cc2ccccc2)C12CCNCC2 | 4.28% |
| Cc1ccc(C(=O)N2CCN(c3cc(-c4ccc(Cl)cc4)[nH]n3)CC2)c(C)c1 | 6.33% |
| COc1ccc(C(=O)N2CCC(n3cc(-c4nc(C(C)C)no4)nn3)CC2)cc1F | 1.05% |
| COc1ccc(OCC2(C)COc3ccc(C(=O)Nc4cccnc4)cc3N2)cc1 (stereo unspecified) | -15.3% [at 86.2 µM] |
| Cc1cc(N2CCCC(Cn3cc(Cc4ccccc4)nn3)C2)nc(N)n1 (stereo unspecified) | 4.71% |
| Cc1cccc(CN2CCc3nc(C(=O)Nc4ccc(Cl)cc4)oc3CC2)c1 | 1.12% [at 86.2 µM] |
| O=C(c1ccc(F)cc1Cl)N1CCC(n2cc(-c3nc(-c4ccccc4)no3)nn2)C1 (stereo unspecified) | -8.65% |
| Cc1nn2c(c1-c1ccnn1C(C)C)N(CC1CCOCC1)CCC2 | 1.23% [at 86.2 µM] |
| O=C(CCC1CCN(C(=O)c2ccccc2F)CC1)Nc1cccc(Cl)c1 | -0.361% |
| O=C(NCC1CC1)c1nc2c(o1)CCN(Cc1cccc(F)c1F)CC2 | -0.6% [at 86.2 µM] |
| Fc1ccc(CNC[C@H]2Cn3c(-c4ccc5c(c4)OCCO5)cnc3CO2)cc1 | -0.417% [at 86.2 µM] |
| CC(C)c1noc(-c2cn(C3CCN(C(=O)c4ccc(N(C)C)cc4)C3)nn2)n1 (stereo unspecified) | -0.906% |
| O=C(c1ccc2cc[nH]c2c1)N1CCC2(CC1)N=C(c1ccc(Cl)cc1)NO2 | -17.6% |

— PubChem BioAssay AID1347047 (National Center for Advancing Translational Sciences (NCATS), 2019)
